Test [1] can be described thus: NCI Yeast Anticancer Drug Screen. Data for the rad50 strain (AID 155).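 Note: 0% = growth of vehicle-only cultures of the same strain.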 The note with it: S. cerevisiae rad50 strain growth inhibition, hits give high values. The essentials:
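Genetically altered yeast (DNA repair pathway); compound treatment; growth inhibition vs vehicle ctrl.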

A short description of test [2]: NCI Yeast Anticancer Drug Screen. Data for the mec2-1 strain (AID 157). The following applies: S. cerevisiae mec2-1 strain, hits give high values. In a few lines:
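Mutant yeast (mec2-1) grown with compound; growth inhibition relative to vehicle control reported.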

A short description of test [3]: NCI Yeast Anticancer Drug Screen. Data for the sgs1 mgt1 strain (AID 161).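 Note: 0% = growth of cultures given vehicle only.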 The following applies: S. cerevisiae sgs1 mgt1 strain, hits give high values. The essentials: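 Yeast cells carrying a defined DNA-repair defect were exposed to test compounds. Growth inhibition was measured relative to vehicle-treated controls.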
Test [4] is described as follows: NCI Yeast Anticancer Drug Screen. Data for the cln2 rad14 strain (AID 165).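 Note: 0% = growth equal to vehicle treated cultures.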 The following applies: S. cerevisiae cln2 rad14 strain, hits give high values. The essentials:
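Readout is yeast growth inhibition versus vehicle-treated controls, using a strain with cln2 and rad14 alterations exposed to compound.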

Test [5] is described as follows: NCI Yeast Anticancer Drug Screen. Data for the bub3 strain (AID 167). The note with it: S. cerevisiae bub3 mutant strain, hits give high values. In a few lines:
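Yeast carrying a defined mutation is treated with each compound, and growth is compared with that of vehicle-exposed cells to give inhibition.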

Test [6] is described as follows: NCI Yeast Anticancer Drug Screen. Data for the mlh1 rad18 strain (AID 175). The following applies: S. cerevisiae mlh1 rad18 strain growth inhibition, hits give high values. In a few lines:
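Genetically defined yeast (DNA repair-deficient) exposed to compounds; growth inhibition determined relative to vehicle.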

The mark [7] stands for this setting: at 5.0 µM (retest, dose inferred, filed as 0.5).
The mark [8] stands for this setting: at 50.0 µM (retest, dose inferred, filed as 5.0).

These results are taken from PubChem BioAssay (NCI).

About 79,000 compounds went through this panel and 15% of them were active in at least one assay; those are over-represented in the sample as a whole. A number with no mark means an inactive call. The source made the active and inactive calls. Cut-off read from the data, not from the text of the source: active = growth inhibition above about 70%; inactive = the rest.

As for `O=C(NCCCNCCCCNCCCNC(=O)c1cc(-c2ccccc2)nc2ccccc12)c1cc(-c2ccccc2)nc2ccccc12`, the growth inhibition is 49% in test [1] (setting [7]); 98% (active) in test [1] (setting [8]); 90.2% (active) in test [1] (at 50.0 µM); 25% in test [2] (setting [7]); 99% (active) in test [2] (setting [8]); 93.2% (active) in test [2] (at 50.0 µM). Also, the growth inhibition in test [3] (setting [7]) was 34%; in test [3] (setting [8]) it was 99% (active); in test [3] (at 50.0 µM), 92.8% (active); in test [4] (setting [7]) it was 30%; in test [4] (setting [8]), 98% (active); in test [4] (at 50.0 µM) it was 91.1% (active). Besides, the growth inhibition in test [5] (setting [7]) is 33%; in test [5] (setting [8]), 64%; in test [5] (at 50.0 µM), 92.2% (active); in test [6] (setting [7]) it was 46%; in test [6] (setting [8]), 99% (active); in test [6] (at 50.0 µM), 90% (active).
As for `Cc1ccc(C(=O)OCC(C)C)cc1N=NN(C)C`, the growth inhibition was 4% in test [1] (setting [7]); 21% in test [1] (setting [8]); 68.8% in test [1] (at 50.0 µM); -3% in test [2] (setting [7]); -6% in test [2] (setting [8]); 19.9% in test [2] (at 50.0 µM). Also, the growth inhibition was -5% in test [3] (setting [7]); 14% in test [3] (setting [8]); 29.4% in test [3] (at 50.0 µM); 7% in test [4] (setting [7]); 31% in test [4] (setting [8]); 38.8% in test [4] (at 50.0 µM). In addition, the growth inhibition in test [5] (setting [7]) was -1%; in test [5] (setting [8]), 48%; in test [5] (at 50.0 µM) it was 31.1%; in test [6] (setting [7]) it was -24%; in test [6] (setting [8]), 38%; in test [6] (at 50.0 µM) it was 8.3%.
`NCC(O)CSc1ccc(Cl)c(Cl)c1` (stereo not given): the growth inhibition in test [1] (setting [7]) is 2%; in test [1] (setting [8]) it was 11%; in test [1] (at 50.0 µM), 8.95%; in test [2] (setting [7]), -2%; in test [2] (setting [8]) it was -4%; in test [2] (at 50.0 µM) it was 14.2%. The growth inhibition in test [3] (setting [7]) was 1%; in test [3] (setting [8]) it was 16%; in test [3] (at 50.0 µM) it was 18.8%; in test [4] (setting [7]) it was 5%; in test [4] (setting [8]), 9%; in test [4] (at 50.0 µM), 74.8% (active). Further, the growth inhibition in test [5] (setting [7]) is 3%; in test [5] (setting [8]), 3%; in test [5] (at 50.0 µM), 17.2%; in test [6] (setting [7]) it was 4%; in test [6] (setting [8]), 7%; in test [6] (at 50.0 µM) it was 11.4%.
Take `CC(C)=CC1C(COC(=O)CCl)C1(C)C` (stereo not given): the growth inhibition in test [1] (setting [7]) is -6%; in test [1] (setting [8]), 8%; in test [1] (at 50.0 µM) it was 1.85%; in test [2] (setting [7]), 3%; in test [2] (setting [8]) it was 0%; in test [2] (at 50.0 µM), 44.8%. The growth inhibition in test [3] (setting [7]) is -2%; in test [3] (setting [8]), 3%; in test [3] (at 50.0 µM) it was -12.3%; in test [4] (setting [7]), 0%; in test [4] (setting [8]) it was -11%; in test [4] (at 50.0 µM) it was -29.4%. In addition, the growth inhibition in test [5] (setting [7]) was 2%; in test [5] (setting [8]) it was -5%; in test [5] (at 50.0 µM), 36.1%; in test [6] (setting [7]), -2%; in test [6] (setting [8]), 5%; in test [6] (at 50.0 µM) it was -23.6%.
Take `CN(C)c1ccc(/C=N/N=C(/C#N)[S][Sn]([S]/C(C#N)=N/N=C/c2ccc(N(C)C)cc2)([c]2ccccc2)[c]2ccccc2)cc1`: the growth inhibition in test [1] (setting [7]) was 7%; in test [1] (setting [8]), 95% (active); in test [1] (at 50.0 µM), 98.3% (active); in test [2] (setting [7]), 1%; in test [2] (setting [8]), 96% (active); in test [2] (at 50.0 µM), 96.5% (active). Moreover, the growth inhibition in test [3] (setting [7]) is 10%; in test [3] (setting [8]) it was 92% (active); in test [3] (at 50.0 µM), 97.7% (active); in test [4] (setting [7]), 0%; in test [4] (setting [8]), 89% (active); in test [4] (at 50.0 µM), 95.9% (active). Moreover, the growth inhibition in test [5] (setting [7]) was -19%; in test [5] (setting [8]), 98% (active); in test [5] (at 50.0 µM) it was 95.7% (active); in test [6] (setting [7]) it was 5%; in test [6] (setting [8]) it was 96% (active); in test [6] (at 50.0 µM), 97.4% (active).
Take `OCCCC(Sc1ccccc1)c1ccccc1` (stereo not given): the growth inhibition in test [1] (setting [7]) is -1%; in test [1] (setting [8]), 25%; in test [1] (at 50.0 µM) it was 46.4%; in test [2] (setting [7]) it was -18%; in test [2] (setting [8]) it was 13%; in test [2] (at 50.0 µM), 78.5% (active). Further, the growth inhibition in test [3] (setting [7]) was -15%; in test [3] (setting [8]), 23%; in test [3] (at 50.0 µM) it was 67.2%; in test [4] (setting [7]), -1%; in test [4] (setting [8]) it was -1%; in test [4] (at 50.0 µM), 40.2%. The growth inhibition in test [5] (setting [7]) is -4%; in test [5] (setting [8]), 3%; in test [5] (at 50.0 µM), -0.25%; in test [6] (setting [7]) it was 28%; in test [6] (setting [8]) it was 23%; in test [6] (at 50.0 µM), 52.2%.
As to `C#CCNC(C)(C)C`, the growth inhibition in test [1] (setting [7]) is 1%; in test [1] (setting [8]) it was 4%; in test [1] (at 50.0 µM) it was 98.5% (active); in test [2] (setting [7]), -5%; in test [2] (setting [8]), 1%; in test [2] (at 50.0 µM), 99.4% (active). Further, the growth inhibition in test [3] (setting [7]) is -2%; in test [3] (setting [8]), -3%; in test [3] (at 50.0 µM), 86% (active); in test [4] (setting [7]) it was -3%; in test [4] (setting [8]), 2%; in test [4] (at 50.0 µM) it was 98.7% (active). Moreover, the growth inhibition in test [5] (setting [7]) is 3%; in test [5] (setting [8]) it was -2%; in test [5] (at 50.0 µM), 99.7% (active); in test [6] (setting [7]), -1%; in test [6] (setting [8]), 1%; in test [6] (at 50.0 µM), 99.1% (active).
For the compound `O=C(/C=C/c1ccccc1)c1ccc(NCc2nc3ccccc3[nH]2)cc1`, the growth inhibition was -28% in test [1] (setting [7]); 74% (active) in test [1] (setting [8]); 70.7% (active) in test [1] (at 50.0 µM); -62% in test [2] (setting [7]); 61% in test [2] (setting [8]); 77% (active) in test [2] (at 50.0 µM). Further, the growth inhibition in test [3] (setting [7]) is -23%; in test [3] (setting [8]), 82% (active); in test [3] (at 50.0 µM), 84% (active); in test [4] (setting [7]) it was -20%; in test [4] (setting [8]) it was 80% (active); in test [4] (at 50.0 µM), 84.8% (active). Further, the growth inhibition in test [5] (setting [7]) is -8%; in test [5] (setting [8]), 85% (active); in test [5] (at 50.0 µM) it was 76.7% (active); in test [6] (setting [7]) it was -35%; in test [6] (setting [8]), 80% (active); in test [6] (at 50.0 µM) it was 68.8%.
Take `CCCCCCCCC(=O)Cl`: the growth inhibition in test [1] (setting [7]) is 11%; in test [1] (setting [8]), 82% (active); in test [1] (at 50.0 µM), 74.4% (active); in test [2] (setting [7]), 9%; in test [2] (setting [8]) it was 61%; in test [2] (at 50.0 µM), 47.9%. Also, the growth inhibition is 10% in test [3] (setting [7]); 64% in test [3] (setting [8]); 77.5% (active) in test [3] (at 50.0 µM); 6% in test [4] (setting [7]); 38% in test [4] (setting [8]); 27.1% in test [4] (at 50.0 µM). Also, the growth inhibition in test [5] (setting [7]) was 0%; in test [5] (setting [8]), 77% (active); in test [5] (at 50.0 µM), 69.3%; in test [6] (setting [7]), 6%; in test [6] (setting [8]), 69%; in test [6] (at 50.0 µM), 88.3% (active).
On to `COc1ccc2c(Cc3ccccc3)c3[n+](cc2c1OC)CCc1cc2c(cc1-3)OCO2`, for which the growth inhibition in test [1] (setting [7]) was 2%; in test [1] (setting [8]), 98% (active); in test [1] (at 50.0 µM) it was 98.8% (active); in test [2] (setting [7]), 8%; in test [2] (setting [8]), 97% (active); in test [2] (at 50.0 µM) it was 99.2% (active). Also, the growth inhibition was 4% in test [3] (setting [7]); 99% (active) in test [3] (setting [8]); 99% (active) in test [3] (at 50.0 µM); -1% in test [4] (setting [7]); 98% (active) in test [4] (setting [8]); 98.2% (active) in test [4] (at 50.0 µM). For the same compound, the growth inhibition in test [5] (setting [7]) was 12%; in test [5] (setting [8]), 98% (active); in test [5] (at 50.0 µM), 98.8% (active); in test [6] (setting [7]), -4%; in test [6] (setting [8]), 97% (active); in test [6] (at 50.0 µM), 98.9% (active).
